The campaign covered roughly 310,000 compounds. About 410 (0.13%) were called active. Not shown: some 2% with an inconclusive outcome. How the calls were made is not given here. Only a sample is shown. Potency and affinity values are given separately.
Test: RSV antiviral activity via CPE protection, HEp-2 cells, primary 10 µM value included (AID 2391)
Conditions: RSV-induced CPE inhibition, at 10 µM, stronger effect = higher value

Question: Which CPE inhibition does the source give for CCOC(=O)C1=C(C)N=c2s/c(=C\c3ccc(OCC(=O)O)c(OC)c3)c(=O)n2C1c1ccc(OC)cc1 (stereo unspecified) here?
Answer: 2.77% (inactive)

Question: For CCOC(=O)C1=C(C)N=c2s/c(=C\c3ccc(OCC(=O)O)cc3)c(=O)n2C1c1ccc(Cl)cc1 (stereo unspecified), which CPE inhibition is on record?
Answer: 18.1% (inactive)

Question: With CC1CC(C)CN(S(=O)(=O)c2ccc(C(=O)OCC(=O)NCCN3C(=O)CSC3=O)cc2)C1 (stereo unspecified) as the compound, how does the CPE inhibition read?
Answer: 0.02% (inactive)

Question: With Cc1nnc(SCC(=O)N(C2CCCCC2)C2CCS(=O)(=O)C2)n1N (stereo unspecified) as the compound, how does the CPE inhibition read?
Answer: -1.53% (inactive)

Question: With O=C(CSc1nc2ccccc2o1)N1CCCC1 as the compound, how does the CPE inhibition read?
Answer: -0.37% (inactive)

Question: With COC(=O)C1=C(C)N(CC2CC2)C(=O)N[C@H]1c1ccc(Br)cc1 as the compound, how does the CPE inhibition read?
Answer: 27% (inactive)

Question: For COC(=O)C1=C(C)N(Cc2ccco2)C(=O)N[C@@H]1c1cccc(C(F)(F)F)c1, which CPE inhibition is on record?
Answer: 4.06% (inactive)

Question: With COC(=O)C1=C(C)N(Cc2ccco2)C(=O)N[C@@H]1c1ccco1 as the compound, how does the CPE inhibition read?
Answer: 0.83% (inactive)

Question: For COC(=O)C1=C(C)N(Cc2ccco2)C(=O)N[C@@H]1c1ccc(Br)cc1, which CPE inhibition is on record?
Answer: 0.6% (inactive)

Question: For COC(=O)C1=C(C)N(Cc2ccco2)C(=O)N[C@@H]1c1ccccc1, which CPE inhibition is on record?
Answer: 2.19% (inactive)

Question: For CCN1C(=O)N[C@@H](c2cccc(C(F)(F)F)c2)C(C(=O)OC)=C1C, which CPE inhibition is on record?
Answer: -0.08% (inactive)

Question: For CCOCCOC(=O)C1=C(C)Nc2ccc(C)cc2S1, which CPE inhibition is on record?
Answer: 2.03% (inactive)

Question: With CN(C(=O)COC(=O)c1cc(S(=O)(=O)N2CCOCC2)ccc1Cl)C1CCS(=O)(=O)C1 (stereo unspecified) as the compound, how does the CPE inhibition read?
Answer: -1.51% (inactive)

Question: Which CPE inhibition does the source give for CCn1nnnc1-c1ccc(OC)c(S(=O)(=O)Nc2ccc(C(=O)OC)cc2)c1 here?
Answer: 1.29% (inactive)

Question: For Cc1ccc(CC(=O)NCC2CCCCC2)cc1, which CPE inhibition is on record?
Answer: 0.51% (inactive)

Question: Which CPE inhibition does the source give for Cc1ccsc1CNC1C2CC3CC(C2)CC1C3 (stereo unspecified) here?
Answer: -1.39% (inactive)

Question: Which CPE inhibition does the source give for CC(C)c1ccc(/C=C(\NC(=O)c2ccccc2)C(=O)NCCCN2CCOCC2)cc1 here?
Answer: 0.11% (inactive)

Question: For CC(C)c1ccc(/C=C(\NC(=O)c2ccccc2)C(=O)NCCN2CCOCC2)cc1, which CPE inhibition is on record?
Answer: 0.84% (inactive)

Question: Which CPE inhibition does the source give for Cc1ccc(C(=O)N/C(=C\c2ccc(Cl)cc2)C(=O)NCCN2CCOCC2)cc1 here?
Answer: 0.95% (inactive)

Question: For Cc1ccc(C(=O)N/C(=C\c2ccc(Cl)cc2)C(=O)NCCCN2CCOCC2)cc1, which CPE inhibition is on record?
Answer: 2.02% (inactive)

Question: For N#C/C(=C\c1ccc(OCc2ccc(C(=O)O)cc2)cc1)C(=O)NCc1ccccc1, which CPE inhibition is on record?
Answer: 1.49% (inactive)

Question: For CCOc1ncccc1C(=O)N(C)CC(=O)Nc1ccccc1SC, which CPE inhibition is on record?
Answer: 1.11% (inactive)

Question: With Clc1ccc(Sc2cc(Cl)c(-c3ccccc3)nn2)cc1 as the compound, how does the CPE inhibition read?
Answer: 4.99% (inactive)

Question: Which CPE inhibition does the source give for O=C(C1=COCCO1)N1CCN(S(=O)(=O)c2cccc(F)c2)CC1 here?
Answer: 1.49% (inactive)

Question: For Cc1cc2c(cc1S(=O)(=O)Nc1cccc(C)c1C)n(C)c(=O)c(=O)n2C, which CPE inhibition is on record?
Answer: -1.46% (inactive)

Question: Which CPE inhibition does the source give for CN(C)S(=O)(=O)c1cccc(NC(=O)COC(=O)CCC(=O)c2cccs2)c1 here?
Answer: -1.26% (inactive)

Question: Which CPE inhibition does the source give for Cc1ccc(S(=O)(=O)NNC(=O)Nc2ccc(C)c(C)c2)c(C)c1 here?
Answer: 1.56% (inactive)

Question: For COc1cccc(CN2C(=O)C3CCCN3c3ccc(S(=O)(=O)N4CCOCC4)cc32)c1 (stereo unspecified), which CPE inhibition is on record?
Answer: 15.8% (inactive)

Question: With COc1ccc(CCNC(=O)c2ccc([N+](=O)[O-])cc2)cc1 as the compound, how does the CPE inhibition read?
Answer: 0.4% (inactive)

Question: Which CPE inhibition does the source give for COc1ccc(CCNC(=O)c2ccc(-c3ccc([N+](=O)[O-])cc3)o2)cc1OC here?
Answer: 3.03% (inactive)

Question: Which CPE inhibition does the source give for COC(=O)c1ccccc1OC(=O)c1cc2ccccc2oc1=O here?
Answer: -0.19% (inactive)

Question: With Nc1nc(SCC(=O)c2ccc(F)cc2)n[nH]1 as the compound, how does the CPE inhibition read?
Answer: 0.71% (inactive)

Question: For O=C(CNc1ccccc1)N/N=C/c1cn(-c2ccccc2)nc1-c1ccccc1, which CPE inhibition is on record?
Answer: 6.81% (inactive)

Question: For O=C(CNc1cccc(C(F)(F)F)c1)N/N=C/c1ccccc1C(=O)O, which CPE inhibition is on record?
Answer: 1.07% (inactive)

Question: Which CPE inhibition does the source give for CCOC(=O)N1CCN(C(=O)COc2ccc3c(c2)C(=O)CC(C)(C)O3)CC1 here?
Answer: 1.7% (inactive)

Question: Which CPE inhibition does the source give for Cc1ccc(N(C(=O)c2snc(C(N)=O)c2N)C(C(=O)NC2CCCC2)c2ccncc2)cc1 (stereo unspecified) here?
Answer: 0.36% (inactive)

Question: For COc1cc(C(C(=O)NC2CCCC2)N(C(=O)c2snc(C(N)=O)c2N)c2ccccc2)cc(OC)c1OC (stereo unspecified), which CPE inhibition is on record?
Answer: 1.74% (inactive)

Question: For COc1ccc(C(C(=O)NC2CCCC2)N(C(=O)c2snc(C(N)=O)c2N)C2CCCC2)cc1OC (stereo unspecified), which CPE inhibition is on record?
Answer: 3.34% (inactive)

Question: Which CPE inhibition does the source give for COc1ccc(C(C(=O)NC2CCCC2)N(C(=O)c2snc(C(N)=O)c2N)c2ccccc2OC)cc1OC (stereo unspecified) here?
Answer: 17.8% (inactive)

Question: For Cc1ccc(C(CCN(Cc2ccccc2)C(=O)c2ccco2)c2ccco2)cc1 (stereo unspecified), which CPE inhibition is on record?
Answer: 6.53% (inactive)

Question: For Cc1cccc(CSc2nc3sc(C)c(C)c3c(=O)n2Cc2ccco2)c1, which CPE inhibition is on record?
Answer: 13.2% (inactive)

Question: For Cc1ccc(-n2c(SCC(=O)Nc3cccc(S(N)(=O)=O)c3)nc3ccccc32)cc1, which CPE inhibition is on record?
Answer: 1.64% (inactive)

Question: For COc1ccc(-n2c(SCC(=O)Nc3ncc(Cl)cc3Cl)nc3ccccc32)cc1, which CPE inhibition is on record?
Answer: 18.7% (inactive)

Question: With COc1ccc(-n2c(SC(C)C(=O)Nc3ncc(Cl)cc3Cl)nc3ccccc32)cc1 (stereo unspecified) as the compound, how does the CPE inhibition read?
Answer: 15.9% (inactive)

Question: With Cc1cc(SCC(=O)Nc2ncc(Cl)cc2Cl)nc2ccccc12 as the compound, how does the CPE inhibition read?
Answer: 5.54% (inactive)

Question: Which CPE inhibition does the source give for O=C(CSc1nnc2ccccn12)Nc1ncc(Cl)cc1Cl here?
Answer: 4.23% (inactive)

Question: For COCCn1c(SCC(=O)Nc2ccc(Cl)cn2)nc2ccccc21, which CPE inhibition is on record?
Answer: -1.02% (inactive)

Question: For CC(=O)N[C@@H](Cc1ccc(O)cc1)CN1C(N)=NC[C@@H]1CC(C)C, which CPE inhibition is on record?
Answer: -0.28% (inactive)

Question: With O=C(COc1cccc2c1CCNC2=O)Nc1cccc(C(F)(F)F)c1 as the compound, how does the CPE inhibition read?
Answer: 1.19% (inactive)

Question: Which CPE inhibition does the source give for C/C(=N/OC(=O)C1CC12CCC2)c1ccc(Br)cc1 (stereo unspecified) here?
Answer: 2.98% (inactive)

Question: Which CPE inhibition does the source give for CCOC(=O)C1CCN(C(=O)CC(C)S(=O)(=O)c2ccc3c(c2)NC(=O)CO3)CC1 (stereo unspecified) here?
Answer: 7% (inactive)

Question: For CCOc1ccc(S(=O)(=O)Nc2ccc(F)cc2)c(C)c1C, which CPE inhibition is on record?
Answer: 6.57% (inactive)

Question: For Cc1cccc(C)c1OCc1cc(C(=O)N2CCN(C3CCCC3)CC2)no1, which CPE inhibition is on record?
Answer: 0.09% (inactive)

Question: For O=C(Oc1ccc(-c2nnco2)cc1)N1CCCCC1, which CPE inhibition is on record?
Answer: 2.35% (inactive)

Question: For OCCNc1c2ccccc2nc2c(F)c(F)c(F)c(F)c12, which CPE inhibition is on record?
Answer: -1.66% (inactive)

Question: Which CPE inhibition does the source give for CCCNc1c(F)c(F)c2c(C)c3ccccc3nc2c1F here?
Answer: -1.87% (inactive)

Reference: PubChem BioAssay AID2391 (Southern Research Specialized Biocontainment Screening …, 2010)
